{"source": "PubChem BioAssay (NCATS)", "key": {"[1]": {"test": "AP1 Signaling Pathway (AID 357);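 further: ME-180 reporter cells stimulated with EGF at its EC50 level; on the % scale 0 is the no-effect control and ±100 the full control effect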", "outline": "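First, ME-180 AP-1-bla cells were cultured overnight at 37 °C in low-serum Opti-MEM. Next, titrated compounds with EC50 EGF were incubated 5 hours. Finally, CCF4 was added for 2.5 hours and the 460/530 nm ratio recorded.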"}, "[2]": {"target": "Cytochrome P450 1A2 (Homo sapiens) (UniProt P05177)", "sequence (P05177 whole entry, looked up)": "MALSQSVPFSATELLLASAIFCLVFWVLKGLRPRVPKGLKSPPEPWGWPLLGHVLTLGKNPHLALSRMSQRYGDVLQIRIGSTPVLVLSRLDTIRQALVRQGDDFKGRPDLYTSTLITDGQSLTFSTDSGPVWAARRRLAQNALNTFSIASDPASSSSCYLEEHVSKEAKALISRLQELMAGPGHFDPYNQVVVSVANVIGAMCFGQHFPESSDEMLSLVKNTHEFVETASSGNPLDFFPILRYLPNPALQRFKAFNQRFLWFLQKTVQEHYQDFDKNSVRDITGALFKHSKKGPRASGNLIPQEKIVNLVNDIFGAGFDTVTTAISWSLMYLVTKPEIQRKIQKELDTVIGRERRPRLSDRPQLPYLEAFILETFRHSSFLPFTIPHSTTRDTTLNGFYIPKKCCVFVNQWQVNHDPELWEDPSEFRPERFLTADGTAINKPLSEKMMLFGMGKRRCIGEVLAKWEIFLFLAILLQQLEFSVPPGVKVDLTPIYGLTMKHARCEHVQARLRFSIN", "test": "p450-cyp1a2 (AID 410; calls by dose curve; further: potency means the concentration at half of the fitted maximal effect)", "outline": "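20nM CYP1A2, 100uM Luciferin-ME (=Km), 100mM KPO4; cpd 10 min RT; +NADPH regen, 60 min RT; stop/detect 20 min; luminescence. Normalized to furafylline 57 uM = full inhibition.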"}, "[3]": {"test": "NFAT Signaling Pathway (AID 444);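 further: carbachol stimulus at about its EC50 of 1 µM final; on the % scale 0 is the no-effect control and ±100 the full control effect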", "details": "Jurkat NFAT-bla M1, carbachol, beta-lactamase ratio, 5 h", "outline": "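Read-out: CCF4 FRET ratio (460 nm/530 nm) after 1 h RT dye loading, used for %activity and AC50 from titration series. Cells: Jurkat NFAT-β-lactamase/M1 line, treated with compound plus 1 uM carbachol for 5 h, 37 °C.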"}, "[4]": {"test": "Stat Signaling Pathway (AID 446);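 further: ME-180 cervical cancer cells given 40 pM IL-6 alongside compound; SIE-controlled beta-lactamase reporter measured as 460/530 nm FRET emission ratio; on the % scale 0 is the no-effect control and ±100 the full control effect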", "outline": "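Normalization used AC90 stimulation (300 pM IL-6) and AC90 inhibition (125 nM pan-JAK inhibitor at 40 pM IL-6). The underlying signal is SIE-driven beta-lactamase in ME-180 cells after 5 h IL-6 exposure with compound.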"}, "[5]": {"target": "Glucocorticoid receptor (Homo sapiens) (UniProt P04150)", "sequence (P04150 whole entry, looked up, the tested form may be a part)": "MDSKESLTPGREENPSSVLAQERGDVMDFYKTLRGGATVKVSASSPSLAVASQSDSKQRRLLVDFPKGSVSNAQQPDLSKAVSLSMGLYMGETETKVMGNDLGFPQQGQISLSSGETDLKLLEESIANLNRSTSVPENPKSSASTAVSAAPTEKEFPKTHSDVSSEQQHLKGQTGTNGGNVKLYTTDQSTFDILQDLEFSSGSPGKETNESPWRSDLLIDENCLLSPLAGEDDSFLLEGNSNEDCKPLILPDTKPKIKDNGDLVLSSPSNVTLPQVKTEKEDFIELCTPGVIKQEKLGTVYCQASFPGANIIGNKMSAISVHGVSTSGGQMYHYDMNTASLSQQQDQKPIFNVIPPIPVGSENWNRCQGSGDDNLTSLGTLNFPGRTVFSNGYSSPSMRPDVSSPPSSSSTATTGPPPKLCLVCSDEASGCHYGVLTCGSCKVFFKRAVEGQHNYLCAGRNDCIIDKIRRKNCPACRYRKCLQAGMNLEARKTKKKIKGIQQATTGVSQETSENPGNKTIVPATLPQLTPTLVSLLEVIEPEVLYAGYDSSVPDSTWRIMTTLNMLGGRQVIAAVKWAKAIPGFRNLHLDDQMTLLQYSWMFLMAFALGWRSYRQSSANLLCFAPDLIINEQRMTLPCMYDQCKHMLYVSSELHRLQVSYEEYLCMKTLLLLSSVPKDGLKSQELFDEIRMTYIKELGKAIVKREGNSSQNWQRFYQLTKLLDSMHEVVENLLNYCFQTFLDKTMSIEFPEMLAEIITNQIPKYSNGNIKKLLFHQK", "test": "GR-GFP Redistribution (AID 450;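 active means compounds whose dose series gives a full or clear partial fitted curve of increased nuclear translocation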; further: potency means the concentration at half of the fitted maximal effect)", "details": "U2OS GR-GFP nuclear translocation, laser cytometry, 2 h"}, "[6]": {"target": "Glucocorticoid receptor (Homo sapiens) (UniProt P04150)", "test": "GR-EFC Redistribution (AID 451; calls by dose curve; further: potency means the concentration at half of the fitted maximal effect)", "details": "CHO-K1 GR-EFC translocation, beta-gal luminescence, 2 h", "outline": "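Translocation of GR-ED fusion to nuclear EA restores b-gal, read by luminescence after 1 h room-temperature detection. Engineered CHO-K1 biosensor cells, 1,000/well, exposed 2 h at 37 C to titrations up to 46 uM final.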"}, "[7]": {"target": "Mitogen-activated protein kinase 10 (Mus musculus) (UniProt Q61831)", "test": "JNK3 AlphaScreen Assay (AID 530);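 further: kinase came from lysate of stimulated human HepG2 cells; signal reports phosphorylation of biotinylated GST-cJun 1-79 at Ser73 with 10 µM ATP; on the % scale 0 is the no-effect control and ±100 the full control effect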", "outline": "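Kinase buffer: 20 mM Tris-HCl pH 7.6, 10 mM MgCl2, 1 mM DTT, 0.1 mM Na3VO4, 0.01% Tween-20; ATP 10 uM. Substrate biotin-GST-cJun(1-79), enzyme from activated HepG2 lysates. Detection by Ser73 phospho-antibody AlphaScreen.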"}, "[8]": {"target": "3',5'-cyclic-AMP phosphodiesterase 4B (Homo sapiens) (UniProt Q07343)", "sequence (Q07343 whole entry, looked up)": "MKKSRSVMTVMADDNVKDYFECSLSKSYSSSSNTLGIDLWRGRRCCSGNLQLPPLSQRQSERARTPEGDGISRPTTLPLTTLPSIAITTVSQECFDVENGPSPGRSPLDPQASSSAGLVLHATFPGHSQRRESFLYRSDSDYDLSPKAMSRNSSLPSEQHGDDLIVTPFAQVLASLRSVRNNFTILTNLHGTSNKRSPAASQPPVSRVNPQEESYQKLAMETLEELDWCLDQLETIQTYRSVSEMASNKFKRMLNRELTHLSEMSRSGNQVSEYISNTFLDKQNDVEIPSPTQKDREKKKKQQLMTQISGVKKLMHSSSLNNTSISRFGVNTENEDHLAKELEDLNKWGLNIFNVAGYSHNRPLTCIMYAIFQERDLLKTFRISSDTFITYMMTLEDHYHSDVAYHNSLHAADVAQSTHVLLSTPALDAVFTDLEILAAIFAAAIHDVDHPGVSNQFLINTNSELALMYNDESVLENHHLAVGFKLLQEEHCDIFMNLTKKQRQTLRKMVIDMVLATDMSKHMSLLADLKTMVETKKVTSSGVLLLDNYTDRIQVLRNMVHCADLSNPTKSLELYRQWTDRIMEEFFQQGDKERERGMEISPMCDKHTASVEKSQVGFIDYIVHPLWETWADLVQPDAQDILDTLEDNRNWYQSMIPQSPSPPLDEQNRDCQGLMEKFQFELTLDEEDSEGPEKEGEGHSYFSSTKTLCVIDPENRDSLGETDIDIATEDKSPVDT", "test": "qHTS Assay for Inhibitors of PDE-IV (AID 607; active means well fitted activation curve with a large enough effect in the main read-out, with a control signal flat, not every such curve was filed as active; further: % of control where 0% means no effect)", "outline": "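HEK293 ACTOne cells with CNG channel (1000/well), endogenous PDE4; membrane potential dye, compounds up to 22.9 uM final. Fluorescence Ex 535/Em 590; RO 20-1724 (100 uM final) as reference.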"}, "[9]": {"test": "qHTS Assay for Lipid Storage Modulators (AID 1519; calls by dose curve)", "details": "Drosophila S3 cells, BODIPY lipid droplet/cell ratio, laser cytometry, cells loaded with oleic acid", "outline": "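Cells seeded at 5,000 per well were treated with compounds over a concentration series and loaded with oleic acid (400 uM, as added). Lipid droplet fluorescence (488 nm excitation, 500-530 nm channel) was read by laser-scanning cytometry and normalized to 20 uM Triacsin C.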"}, "[10]": {"target": "Ubiquitin carboxyl-terminal hydrolase 1 (Homo sapiens) (UniProt O94782)", "sequence (O94782 whole entry, looked up)": "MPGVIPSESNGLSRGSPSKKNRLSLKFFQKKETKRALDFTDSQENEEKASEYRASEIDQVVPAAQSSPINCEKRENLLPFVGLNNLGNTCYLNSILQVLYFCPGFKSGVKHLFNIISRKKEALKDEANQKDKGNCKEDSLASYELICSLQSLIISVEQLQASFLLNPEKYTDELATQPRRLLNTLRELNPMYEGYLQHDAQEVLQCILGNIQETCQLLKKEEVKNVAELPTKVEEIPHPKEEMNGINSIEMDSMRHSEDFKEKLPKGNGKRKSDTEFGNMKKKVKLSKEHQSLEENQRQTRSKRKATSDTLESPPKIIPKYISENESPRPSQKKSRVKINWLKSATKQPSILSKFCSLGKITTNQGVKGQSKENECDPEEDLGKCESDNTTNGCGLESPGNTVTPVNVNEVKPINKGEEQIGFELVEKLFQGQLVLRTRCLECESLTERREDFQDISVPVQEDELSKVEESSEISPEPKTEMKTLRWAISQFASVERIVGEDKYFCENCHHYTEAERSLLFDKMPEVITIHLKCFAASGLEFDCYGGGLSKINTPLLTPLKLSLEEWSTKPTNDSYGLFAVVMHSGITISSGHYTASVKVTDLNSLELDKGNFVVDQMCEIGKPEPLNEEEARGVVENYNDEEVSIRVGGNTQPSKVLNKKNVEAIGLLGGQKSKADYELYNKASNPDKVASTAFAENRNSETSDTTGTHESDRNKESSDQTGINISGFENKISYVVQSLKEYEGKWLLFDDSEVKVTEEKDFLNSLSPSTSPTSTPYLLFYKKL", "test": "Inhibitors of USP1/UAF1: Pilot qHTS (AID 504865; active means well fitted inhibition curve with a large enough effect;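 further: rhodamine fluorescence freed from ubiquitin-rhodamine substrate followed over time; top concentration of the series differs between compounds; on the % scale 0 is the no-effect control and ±100 the full control effect; nearly all actives have a fitted effect of over 35% in size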)", "outline": "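1nM USP1/UAF1 + cpd, 15 min RT; start w/ Ub-Rho 150nM final; kinetic FL 480/540 nm, 6 reads q60 s. Buffer 50mM HEPES pH 7.8, 0.5mM EDTA, 1mM TCEP, 0.01% Tween-20, 0.1 mg/ml BSA.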"}, "[11]": {"details": "measured here: cell count channel max response"}, "[12]": {"details": "measured here: lipid channel max response"}}, "note": "Values joined by “and” are separate entries in the source; they are usually repeats but may differ in a detail not shown here. Equal entries are not always repeated. Records with an inconclusive call do not appear. The source holds several records for some structures; these can differ, active in one and inactive in another. Active and inactive are the calls of the source. Unless noted, the call rests on the fitted dose curve; in most records, active means well fitted curve in either direction with a large enough effect (not every such curve was filed as active); inconclusive means small, poorly fitted or top-dose-only effect, or another doubt; inactive means flat fitted curve, though single readings scatter."}
{"smiles": "CCN1C[C@]2(C)CC[C@H](O)[C@@]34[C@@H]5CC6[C@@H](OC)C[C@@](O)([C@@H]5[C@@H]6O)[C@H](C[C@@H]23)[C@H]14", "values": [{"measurement": "outcome", "setting": "[1]", "result": "inactive"}, {"measurement": "Potency", "setting": "[2]", "result": "inactive"}, {"measurement": "activity change, negative = inhibition", "setting": "[3]; at 17.2 µM (top of the series)", "result": "-2.56% (inactive)"}, {"measurement": "outcome", "setting": "[4]", "result": "inactive"}, {"measurement": "Potency", "setting": "[5]", "result": "> 20.6 µM (inactive)"}, {"measurement": "Potency", "setting": "[6]", "result": "> 20.6 µM (inactive)"}, {"measurement": "outcome", "setting": "[7]", "result": "inactive"}, {"measurement": "Potency", "setting": "[8]", "result": "inactive"}, {"measurement": "activity change, negative = inhibition", "setting": "[9]; at 25.7 µM (top of the series)", "result": "-2.73% (inactive)"}, {"measurement": "max response", "setting": "[9]; [11]", "result": -6.13, "unit": "%"}, {"measurement": "max response", "setting": "[9]; [12]", "result": -11.4, "unit": "%"}, {"measurement": "Potency", "setting": "[10]", "result": "inactive"}]}
{"smiles": "C/C=C1\\C[C@H](C)[C@@](O)(CO)C(=O)OCC2=CCN3CC[C@@H](OC1=O)[C@@H]23", "values": [{"measurement": "outcome", "setting": "[1]", "result": "inactive"}, {"measurement": "Potency", "setting": "[2]", "result": "inactive"}, {"measurement": "activity change, negative = inhibition", "setting": "[3]; at 17.2 µM (top of the series)", "result": "-20.5% (inactive)"}, {"measurement": "outcome", "setting": "[4]", "result": "inactive"}, {"measurement": "Potency", "setting": "[5]", "result": "> 20.6 µM (inactive)"}, {"measurement": "Potency", "setting": "[6]", "result": "> 20.6 µM (inactive)"}, {"measurement": "outcome", "setting": "[7]", "result": "inactive"}, {"measurement": "Potency", "setting": "[8]", "result": "inactive"}, {"measurement": "activity change, negative = inhibition", "setting": "[9]; at 25.7 µM (top of the series)", "result": "0.17% (inactive)"}, {"measurement": "max response", "setting": "[9]; [11]", "result": 4.82, "unit": "%"}, {"measurement": "max response", "setting": "[9]; [12]", "result": 5.25, "unit": "%"}]}
{"smiles": "COc1cc2c(cc1OC)[C@H](C)NCC2", "values": [{"measurement": "outcome", "setting": "[1]", "result": "inactive"}, {"measurement": "Potency", "setting": "[2]", "result": "inactive and 20 µM (active)"}, {"measurement": "activity change, negative = inhibition", "setting": "[3]; at 17.2 µM (top of the series)", "result": "4.97% (inactive)"}, {"measurement": "outcome", "setting": "[4]", "result": "inactive"}, {"measurement": "Potency", "setting": "[5]", "result": "> 20.6 µM (inactive) and > 46 µM (inactive)"}, {"measurement": "Potency", "setting": "[6]", "result": "> 20.6 µM (inactive) and > 46 µM (inactive)"}, {"measurement": "outcome", "setting": "[7]", "result": "inactive"}, {"measurement": "Potency", "setting": "[8]", "result": "inactive"}, {"measurement": "activity change, negative = inhibition", "setting": "[9]; at 25.7 µM (top of the series)", "result": "-2.81% (inactive)"}, {"measurement": "max response", "setting": "[9]; [11]", "result": -4.52, "unit": "%"}, {"measurement": "max response", "setting": "[9]; [12]", "result": -9.32, "unit": "%"}, {"measurement": "Potency", "setting": "[10]", "result": "inactive"}]}
{"smiles": "C[C@H]1C(=O)O[C@@H]2CCN3CC=C(COC(=O)[C@@](C)(O)[C@@]1(C)O)[C@H]23", "values": [{"measurement": "outcome", "setting": "[1]", "result": "inactive"}, {"measurement": "Potency", "setting": "[2]", "result": "inactive"}, {"measurement": "activity change, negative = inhibition", "setting": "[3]; at 17.2 µM (top of the series)", "result": "3.38% (inactive)"}, {"measurement": "outcome", "setting": "[4]", "result": "inactive"}, {"measurement": "Potency", "setting": "[5]", "result": "> 20.6 µM (inactive)"}, {"measurement": "Potency", "setting": "[6]", "result": "> 20.6 µM (inactive)"}, {"measurement": "outcome", "setting": "[7]", "result": "inactive"}, {"measurement": "activity change, negative = inhibition", "setting": "[9]; at 25.7 µM (top of the series)", "result": "-2.11% (inactive)"}, {"measurement": "max response", "setting": "[9]; [11]", "result": 4.14, "unit": "%"}, {"measurement": "max response", "setting": "[9]; [12]", "result": 3.19, "unit": "%"}, {"measurement": "Potency", "setting": "[10]", "result": "inactive"}]}
{"smiles": "CC(C)NC(=O)N1CCC2(CCNCC2)CC1", "values": [{"measurement": "outcome", "setting": "[1]", "result": "inactive"}, {"measurement": "outcome", "setting": "[4]", "result": "inactive"}, {"measurement": "outcome", "setting": "[7]", "result": "inactive"}, {"measurement": "Potency", "setting": "[8]", "result": "inactive"}, {"measurement": "activity change, negative = inhibition", "setting": "[9]; at 57.5 µM (top of the series)", "result": "4% (inactive)"}, {"measurement": "max response", "setting": "[9]; [11]", "result": 1.41, "unit": "%"}, {"measurement": "max response", "setting": "[9]; [12]", "result": 7.12, "unit": "%"}]}
{"smiles": "CC(C)[C@@]1(NC(=O)[C@@H]2C[C@H]3c4cccc5[nH]cc(c45)C[C@@H]3N(C)C2)O[C@]2(O)[C@H]3CCCN3C(=O)[C@H](Cc3ccccc3)N2C1=O", "values": [{"measurement": "outcome", "setting": "[1]", "result": "inactive"}, {"measurement": "Potency", "setting": "[2]", "result": "inactive"}, {"measurement": "activity change, negative = inhibition", "setting": "[3]; at 17.2 µM (top of the series)", "result": "1.85% (inactive)"}, {"measurement": "outcome", "setting": "[4]", "result": "inactive"}, {"measurement": "Potency", "setting": "[5]", "result": "> 20.6 µM (inactive)"}, {"measurement": "Potency", "setting": "[6]", "result": "> 20.6 µM (inactive)"}, {"measurement": "outcome", "setting": "[7]", "result": "inactive"}, {"measurement": "Potency", "setting": "[8]", "result": "inactive"}, {"measurement": "activity change, negative = inhibition", "setting": "[9]; at 25.7 µM (top of the series)", "result": "-1.27% (inactive)"}, {"measurement": "max response", "setting": "[9]; [11]", "result": 6.35, "unit": "%"}, {"measurement": "max response", "setting": "[9]; [12]", "result": 5.89, "unit": "%"}, {"measurement": "Potency", "setting": "[10]", "result": "inactive"}]}
{"smiles": "COc1ccc2c(c1OC)C(=O)O[C@H]2[C@H]1c2cc3c(cc2CCN1C)OCO3", "values": [{"measurement": "outcome", "setting": "[1]", "result": "inactive"}, {"measurement": "Potency", "setting": "[2]", "result": "25.1 µM (active) and inactive and 31.6 µM (active)"}, {"measurement": "activity change, negative = inhibition", "setting": "[3]; at 17.2 µM (top of the series)", "result": "-1.79% (inactive)"}, {"measurement": "activity change, negative = inhibition", "setting": "[3]; at 38 µM (top of the series)", "result": "9.14% (inactive)"}, {"measurement": "outcome", "setting": "[4]", "result": "inactive"}, {"measurement": "outcome", "setting": "[7]", "result": "inactive"}, {"measurement": "activity change, negative = inhibition", "setting": "[9]; at 25.7 µM (top of the series)", "result": "3% (inactive)"}, {"measurement": "max response", "setting": "[9]; [11]", "result": -6.69, "unit": "%"}, {"measurement": "max response", "setting": "[9]; [12]", "result": -2.42, "unit": "%"}, {"measurement": "Potency", "setting": "[10]", "result": "inactive"}]}
